From PubChem BioAssay (NCATS)
Results filed as inconclusive are left out. Where a call stands in place of a potency, no number is given. The source made the active and inactive calls. Unless noted, the call rests on the fitted dose curve; in most records, active means well fitted curve in the direction sought with a large enough effect; inconclusive means small, poorly fitted or top-dose-only effect, or another doubt; inactive means no such curve, though single readings can be large; an effect the other way counts as inactive or inconclusive.

Tests used:
[1] = Primary qHTS for small molecule stabilizers of the endoplasmic reticulum resident proteome: Secreted ER Calcium Modulated Protein (SERCaMP) assay (AID 1508630); conditions: SH-SY5Y GLuc-SERCaMP (Gaussia luciferase released on ER calcium loss) secretion, thapsigargin, luminescence; series mostly up to 38.4 µM
In short: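 The SH-SY5Y reporter protocol was run at 3 concentrations up to 38.3 uM (primary) or 11 concentrations (follow-up): 16 h compound, 100 nM thapsigargin for 4 h, then extracellular luciferase luminescence.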

[2] = Primary qHTS for inhibitors of La Crosse Virus (LACV) - induced cell death in SH-SY5Y cells (AID 1508616); conditions: SH-SY5Y LACV cytopathicity rescue, ATP luminescence, 6 d; series mostly up to 4.29 µM;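 further: top concentration of the series differs between compounds; higher means more rescue of cells from virus-induced death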
In short: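 Cytopathicity rescue screen: compounds pinned onto SH-SY5Y cells, which are then infected with LACV (MOI 0.01) and held 6 days at 37C. Percent activity is scaled between infected DMSO control and uninfected DMSO control.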

[3] = target: Calcium and integrin-binding protein 1 (Homo sapiens) (UniProt Q99828); test: Primary qHTS for Identification of Calcium Integrin Binding Protein 1 (CIB1) Competitor (AID 1508620); conditions: CIB1-GST / FITC-alphaIIb peptide fluorescence polarization; series mostly up to 57.7 µM;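 further: GST tagged CIB1 binding a fluorescein labelled alphaIIb integrin peptide tracer; top concentration of the series differs between compounds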
Calcium and integrin-binding protein 1 (Homo sapiens), sequence (Q99828 whole entry, looked up): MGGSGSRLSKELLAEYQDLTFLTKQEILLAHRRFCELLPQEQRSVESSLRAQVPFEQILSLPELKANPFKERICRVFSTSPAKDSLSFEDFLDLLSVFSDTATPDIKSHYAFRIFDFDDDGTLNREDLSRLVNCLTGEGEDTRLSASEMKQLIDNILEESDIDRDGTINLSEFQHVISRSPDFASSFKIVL
In short: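 CIB1-GST (1 uM final) and compound incubated 15 min at room temperature before adding FITC-alphaIIb peptide tracer (100 nM final). Competition for binding read by fluorescence polarization (ex 480, em 540) after another 15 min at room temperature.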

[4] = A High-Content qHTS Against Drug Library for the Identification of Small Molecules that Inhibit DYT1 Early Onset Primary Dystonia-Associated Cell Pathology (AID 1645839; calls by dose curve); conditions: HEK293 Flp-In EGFP-delE TorsinA, punctate imaging, 48 h; series mostly up to 46.1 µM
In short: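 High-content imaging quantified EGFP-TorsinA mislocalization in HEK293-derived cells inducibly expressing DYT1 mutant torsinA, after 48 h exposure to compound given together with tetracycline induction. Cell count served as a toxicity channel alongside %pathology.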

[5] = Counterscreen qHTS for small molecule stabilizers of the endoplasmic reticulum resident proteome: GLuc-NoTag assay (AID 1508627); conditions: Gaussia luciferase NoTag secretion counterscreen, luminescence, thapsigargin 100 nM for final 4 h; series mostly up to 76.4 µM;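 further: SH-SY5Y cells given compound then 100 nM thapsigargin to empty ER calcium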
In short: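 Counterscreen line: SH-SY5Y-GLuc-NoTag cells, treated with compound 19 hr before a 4 hr, 100 nM thapsigargin calcium depletion. Secreted Gaussia luciferase in the medium was measured by luminescence after coelenterazine was added (0.07x final), with cells unlysed.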

[6] = Cell Viability qHTS for small molecule stabilizers of the endoplasmic reticulum resident proteome (AID 1508629); conditions: cell viability counter-screen, 100 nM thapsigargin for final 4 h;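 further: potency means the concentration at half of the fitted maximal effect; compound exposure about 46 h in total before the viability read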

SMILES | Potency [1] | Potency [2] | outcome [3] | Potency [4] | outcome [5] | Potency [6]
COC(=O)Nc1nc2ccc(C(=O)c3ccccc3)cc2[nH]1 | inactive |  |  |  |  | 
Cc1oc(=O)oc1CN1CCN(c2cc3c(cc2F)c(=O)c(C(=O)O)c2n3C(C)S2)CC1 (centres undefined) | inactive | inactive | inactive | inactive |  | 
OC(Cn1cncn1)(Cn1cncn1)c1ccc(F)cc1F |  | inactive | inactive | inactive |  | 
NS(=O)(=O)c1cc2c(cc1Cl)NC(C(Cl)Cl)NS2(=O)=O (centres undefined) | inactive | inactive | inactive | inactive |  | 
Oc1c(Cl)cc(Cl)c2cccnc12 | inactive |  | inactive |  | inactive | 20 µM (active)
CC1=NN(c2ccccc2)C(=O)C1 | inactive | inactive | inactive | inactive |  | 
O=C(O)CCn1c2c(c3ccccc31)C[C@H](NS(=O)(=O)c1ccc(F)cc1)CC2 |  |  |  | inactive |  | 
CN(C)CCc1c[nH]c2ccc(C[C@H]3COC(=O)N3)cc12 |  | inactive | inactive | inactive |  | 
O=C(O)c1cn(C2CC2)c2cc(N3CCNCC3)c(F)cc2c1=O |  | inactive |  | inactive |  | 
Cc1ccnc2c1NC(=O)c1cccnc1N2C1CC1 | inactive | inactive | inactive | inactive |  | 
N=C(N)c1ccc(OCCCCCOc2ccc(C(=N)N)cc2)cc1 | inactive |  | inactive | inactive |  | 
O=C(O)c1cc(=O)[nH]c(=O)[nH]1 |  | inactive | inactive | inactive |  | 
CNNCc1ccc(C(=O)NC(C)C)cc1 | inactive | inactive |  |  |  | 
Nc1nc(N)nc(-c2cc(Cl)ccc2Cl)n1 | inactive | inactive | inactive | inactive |  | 
CCCN[C@H]1CCc2nc(N)sc2C1 | inactive | inactive | inactive | inactive |  | 
O=c1oc2c(O)c(O)cc3c(=O)oc4c(O)c(O)cc1c4c23 | inactive | inactive | inactive | inactive |  | 
Nc1[nH]c(=O)ncc1F | inactive | inactive | inactive | inactive |  | 
C[C@@H](CN1CC(=O)NC(=O)C1)N1CC(=O)NC(=O)C1 | inactive |  | inactive | inactive |  | 
CCn1cc(C(=O)O)c(=O)c2cc(F)c(N3CCN(C)CC3)cc21 | inactive | inactive |  | inactive |  | 
CN(C)c1ccc(C(=C2C=CC(=[N+](C)C)C=C2)c2ccc(N(C)C)cc2)cc1 | inactive |  | inactive |  |  | 
CCc1cc(C(N)=S)ccn1 | inactive | inactive | inactive | inactive |  | 
CN(Cc1cc(Br)cc(Br)c1N)C1CCCCC1 | inactive | inactive | inactive | inactive |  | 
CC(C)(C)C(=O)OCOP(=O)(COCCn1cnc2c(N)ncnc21)OCOC(=O)C(C)(C)C | inactive |  | inactive | inactive |  | 
Clc1ccccc1CN1CCc2sccc2C1 | inactive |  |  | inactive |  | 
CCCc1nc(C)c2c(=O)[nH]c(-c3cc(S(=O)(=O)N4CCN(CC)CC4)ccc3OCC)nn12 | inactive | inactive | inactive | inactive |  | 
CCOC(=O)c1ccc(OC(=O)CCCCCN=C(N)N)cc1 | inactive | inactive | inactive | inactive |  | 
Cc1cc(NS(=O)(=O)c2ccc(N)cc2)no1 |  | inactive |  | inactive |  | 
Cc1onc(-c2ccccc2Cl)c1C(=O)N[C@@H]1C(=O)N2[C@@H]1SC(C)(C)[C@@H]2C(=O)O | inactive | inactive | inactive | inactive |  | 
